Data as given in PubChem BioAssay (NCATS).
Unmarked numbers belong to inactive results. Results filed as inconclusive are left out. The source made the active and inactive calls. Unless noted, the call rests on the fitted dose curve; in most records, active means well fitted curve in the direction sought with a large enough effect; inconclusive means small, poorly fitted or top-dose-only effect, or another doubt; inactive means no such curve, though single readings can be large; an effect the other way counts as inactive or inconclusive.

tested on: not listed separately; experiment: qHTS for Inhibitors of ATXN expression: Validation of Cytotoxic Assay (AID 588349); settings: cytotoxicity counter-screen for ATXN expression inhibitors, cell viability; series mostly up to 57.1 µM; activity change, negative = cytotoxicity: at the top concentration; further: on the % scale 0 is the no-effect control and ±100 the full control effect
Procedure, shortened: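 Titrated compounds are added to cultured HEK293 cells, which are then held at 37 degrees C for 72 hr; loss of intracellular ATP, measured with CellTiter Glo, indicates toxicity.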

Row | SMILES | activity change, negative = cytotoxicity [%]
1 | CC(=O)[C@@]1(O)CC[C@H]2[C@@H]3CCC4=CC(=O)CC[C@]4(C)[C@H]3CC[C@@]21C | -13
2 | CC(=O)Nc1nnc(S(N)(=O)=O)s1 | -3.02
3 | O=C(O)CCCCCCCC(=O)O | -8.47
4 | CN(C)CC/C=C1\c2ccccc2COc2ccccc21 | -29.7
5 | CCCCNC(=O)NS(=O)(=O)c1ccc(C)cc1 | -1.09
6 | COc1cc(Cc2cnc(N)nc2N)cc(OC)c1OC | 5.66
7 | C[C@]12CCC(=O)C=C1CC[C@@H]1[C@@H]2C(=O)C[C@@]2(C)[C@H]1CC[C@]2(O)C(=O)CO | 10.7
8 | NC(=O)N1c2ccccc2C=Cc2ccccc21 | -10.7
9 | COc1ccc(CN(CCN(C)C)c2ccccn2)cc1 | -7.49
10 | C[C@]12C=CC(=O)C=C1CC[C@H]1[C@@H]3C[C@@H](O)[C@](O)(C(=O)CO)[C@@]3(C)C[C@H](O)[C@@]12F | -5.04
11 | CC(C)(Oc1ccc(CCNC(=O)c2ccc(Cl)cc2)cc1)C(=O)O | -10.8
12 | O=c1[nH]c(=O)n([C@H]2C[C@H](O)[C@@H](CO)O2)cc1Br | -9.48
13 | CN=C(NC#N)NCCSCc1nc[nH]c1C | -16
14 | COC(=O)[C@H]1[C@H]2C[C@@H]3c4[nH]c5cc(OC)ccc5c4CCN3C[C@H]2C[C@@H](OC(=O)c2cc(OC)c(OC)c(OC)c2)[C@@H]1OC | -0.257
15 | Cc1ccc(S(=O)(=O)NC(=O)NN2CCCCCC2)cc1 | 1.28

tested on: not listed separately; experiment: qHTS for Inhibitors of ATXN expression: Validation (AID 588378); settings: cell-based ATXN2 expression reporter assay, luminescence; series mostly up to 57.1 µM; activity change, negative = inhibition: at the top concentration; further: nearly all actives have a fitted effect of over 75% in size; further: potency means the concentration at half of the fitted maximal effect; on activity change, negative = inhibition: on the % scale 0 is the no-effect control and ±100 the full control effect
Procedure, shortened: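 Cells: HEK293-ATXN2-FFLuc, phenol-red free DMEM, 2 h attachment. Compound pin-transfer, 24 h, 37 degrees C, 5% CO2. CellTiter-Fluor 30 min, Ex405/Em525; Bright-Glo 5 min, luminescence 2 s exposure.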

Row | SMILES | activity change, negative = inhibition [%] | Potency
16 | CC(=O)[C@@]1(O)CC[C@H]2[C@@H]3CCC4=CC(=O)CC[C@]4(C)[C@H]3CC[C@@]21C | -3.18 | –
17 | CC(=O)Nc1nnc(S(N)(=O)=O)s1 | 8.15 | –
18 | O=C(O)CCCCCCCC(=O)O | -0.388 | –
19 | COc1ccc2c(c1OC)C(=O)O[C@@H]2[C@H]1c2c(cc3c(c2OC)OCO3)CCN1C | -18.8 | –
20 | CCCCNC(=O)NS(=O)(=O)c1ccc(C)cc1 | 2.78 | –
21 | O=C(O)CN(CCN(CC(=O)O)CC(=O)O)CCN(CC(=O)O)CC(=O)O | -17.3 | –
22 | COc1cc(Cc2cnc(N)nc2N)cc(OC)c1OC | 14.8 | –
23 | C[C@]12CCC(=O)C=C1CC[C@@H]1[C@@H]2C(=O)C[C@@]2(C)[C@H]1CC[C@]2(O)C(=O)CO | -12.7 | –
24 | NC(=O)N1c2ccccc2C=Cc2ccccc21 | -7.56 | –
25 | Nc1nc(N)c2nc(-c3ccccc3)c(N)nc2n1 | 21.8 | –
26 | COc1cc(C(=O)OCCCN2CCCN(CCCOC(=O)c3cc(OC)c(OC)c(OC)c3)CC2)cc(OC)c1OC | -16.6 | –
27 | C[C@]12C=CC(=O)C=C1CC[C@H]1[C@@H]3C[C@@H](O)[C@](O)(C(=O)CO)[C@@]3(C)C[C@H](O)[C@@]12F | -17.3 | –
28 | COC(=O)[C@@H](N)Cc1ccc(O)c(O)c1 | -23.1 | –
29 | CC(C)(Oc1ccc(CCNC(=O)c2ccc(Cl)cc2)cc1)C(=O)O | -9.55 | –
30 | FC(F)(F)c1ccccc1-n1ccnc1 | -3.78 | –
31 | COCCOC(=O)C1=C(C)NC(C)=C(C(=O)OC(C)C)C1c1cccc([N+](=O)[O-])c1 (stereo not given) | -14.5 | –
32 | CC1=C(C)C(=O)C(CCCCC#CCCCC#CCO)=C(C)C1=O | – | 20 µM (active)
33 | O=c1[nH]c(=O)n([C@H]2C[C@H](O)[C@@H](CO)O2)cc1Br | -7.62 | –
34 | Cc1cc(C)c(/C=C2\C(=O)Nc3ccccc32)[nH]1 | -3.75 | –
35 | CCCCCN(CCCCC)C(=O)C(CCC(=O)O)NC(=O)c1ccc(Cl)c(Cl)c1 (stereo not given) | -16.6 | –
36 | CCOC(=O)C1=C(C)NC(C)=C(C(=O)OC)C1c1cccc([N+](=O)[O-])c1 (stereo not given) | -27.9 | –
37 | CN=C(NC#N)NCCSCc1nc[nH]c1C | -14.9 | –
38 | COC(=O)[C@H]1[C@H]2C[C@@H]3c4[nH]c5cc(OC)ccc5c4CCN3C[C@H]2C[C@@H](OC(=O)c2cc(OC)c(OC)c(OC)c2)[C@@H]1OC | -2.34 | –
39 | CCCNC(C)C(=O)Nc1ccccc1C (stereo not given) | -12.4 | –
40 | Cc1ccc(S(=O)(=O)NC(=O)NN2CCCCCC2)cc1 | 5.89 | –

target: DNA dC->dU-editing enzyme APOBEC-3G (Homo sapiens) (UniProt Q9HC16); experiment: qHTS for inhibitors of Vif-A3G interactions: Validation (AID 588379); settings: Vif-A3G protein interaction assay; series mostly up to 46.1 µM; activity change, negative = inhibition: at the top concentration; further: 0% is about no effect
Sequence (Q9HC16 whole entry, looked up): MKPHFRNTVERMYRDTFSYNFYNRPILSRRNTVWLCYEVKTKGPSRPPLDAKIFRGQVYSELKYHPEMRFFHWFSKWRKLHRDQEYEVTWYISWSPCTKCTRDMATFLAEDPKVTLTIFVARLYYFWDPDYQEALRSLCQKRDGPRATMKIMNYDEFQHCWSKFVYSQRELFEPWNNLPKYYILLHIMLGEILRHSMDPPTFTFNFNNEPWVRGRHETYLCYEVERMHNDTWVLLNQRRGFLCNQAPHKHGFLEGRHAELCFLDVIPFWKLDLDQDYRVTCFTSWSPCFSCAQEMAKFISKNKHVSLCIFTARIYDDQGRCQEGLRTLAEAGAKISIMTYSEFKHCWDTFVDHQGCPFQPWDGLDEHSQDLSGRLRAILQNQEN
Procedure, shortened: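 Yellow fluorescence (Ex 488, Em 500-530) of Vif-coexpressing HeLa A3G-eYFP cells, scanned by Acumen cytometer, reports blocked A3G degradation. Cells plated at 700/well overnight at 37 deg C before compound addition, then a further overnight compound incubation at 37 deg C.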

Row | SMILES | activity change, negative = inhibition [%] | outcome
41 | c1cc(CN2CCCCC2)cc(OCCCNc2nc3ccccc3s2)c1 | 2.13 | –
42 | CN(C)CC/C=C1\c2ccccc2COc2ccccc21 | -4.63 | –
43 | COc1ccc2c(c1OC)C(=O)O[C@@H]2[C@H]1c2c(cc3c(c2OC)OCO3)CCN1C | – | inactive
44 | COc1cc(Cc2cnc(N)nc2N)cc(OC)c1OC | -2.34 | –
45 | COc1ccc(CN(CCN(C)C)c2ccccn2)cc1 | 2.22 | –
46 | COc1cc(C(=O)OCCCN2CCCN(CCCOC(=O)c3cc(OC)c(OC)c(OC)c3)CC2)cc(OC)c1OC | 0.613 | –
47 | FC(F)(F)c1ccccc1-n1ccnc1 | -2.91 | –
48 | CCN(CC)CCOCCOC(=O)C1(c2ccccc2)CCCC1 | -16.3 | –
49 | O=c1[nH]c(=O)n([C@H]2C[C@H](O)[C@@H](CO)O2)cc1Br | -2.13 | –
50 | CN=C(NC#N)NCCSCc1nc[nH]c1C | 2.12 | –

target: Estrogen receptor (Homo sapiens) (UniProt P03372); experiment: qHTS assay for small molecule antagonists of estrogen receptor alpha signaling (AID 588513; active means well fitted curve in the direction sought with a large enough effect in the signal ratio, with a control signal flat, not every such curve was filed as active; the % refers to the signal ratio; further: on the % scale 0 is the no-effect control and ±100 the full control effect); settings: ER-alpha-UAS-bla HEK293, beta-lactamase ratio, antagonist mode; series mostly up to 76.9 µM; activity, negative = inhibition: at the top concentration
Sequence (P03372 whole entry, looked up): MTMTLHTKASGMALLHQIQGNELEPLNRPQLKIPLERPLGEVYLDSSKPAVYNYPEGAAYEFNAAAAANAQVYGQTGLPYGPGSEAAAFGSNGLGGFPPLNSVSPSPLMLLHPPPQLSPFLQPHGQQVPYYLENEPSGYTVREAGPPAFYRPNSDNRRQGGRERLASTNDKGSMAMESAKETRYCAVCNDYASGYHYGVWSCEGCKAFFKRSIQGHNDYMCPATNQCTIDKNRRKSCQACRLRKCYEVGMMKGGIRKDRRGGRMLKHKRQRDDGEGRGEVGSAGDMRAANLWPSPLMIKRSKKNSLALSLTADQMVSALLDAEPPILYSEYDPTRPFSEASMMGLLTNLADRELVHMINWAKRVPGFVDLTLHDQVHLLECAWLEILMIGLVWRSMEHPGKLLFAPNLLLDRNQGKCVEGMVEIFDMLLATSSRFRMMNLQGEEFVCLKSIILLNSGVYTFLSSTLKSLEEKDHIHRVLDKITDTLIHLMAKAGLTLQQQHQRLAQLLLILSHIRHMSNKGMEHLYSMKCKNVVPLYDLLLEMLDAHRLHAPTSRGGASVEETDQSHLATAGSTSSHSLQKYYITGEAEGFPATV
Procedure, shortened: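 Beta-lactamase reporter, antagonist mode, HEK 293 GripTite cells; 0.5nM E2 stimulus, 18 h, 37 C; CCF4 dye 2 h RT; fluorescence. IC50 and efficacy from Hill fits, normalized to E2 and DMSO.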

Row | SMILES | activity, negative = inhibition [%] | outcome
51 | CC(=O)Nc1nnc(S(N)(=O)=O)s1 | -50.6 | –
52 | COc1cc(Cc2cnc(N)nc2N)cc(OC)c1OC | -10.6 | –
53 | NC(=O)N1c2ccccc2C=Cc2ccccc21 | – | inactive
54 | Nc1nc(N)c2nc(-c3ccccc3)c(N)nc2n1 | 14.4 | –
55 | C[C@]12C=CC(=O)C=C1CC[C@H]1[C@@H]3C[C@@H](O)[C@](O)(C(=O)CO)[C@@]3(C)C[C@H](O)[C@@]12F | 7.93 | –
56 | CC(C)(Oc1ccc(CCNC(=O)c2ccc(Cl)cc2)cc1)C(=O)O | -17.4 | –
57 | O=c1[nH]c(=O)n([C@H]2C[C@H](O)[C@@H](CO)O2)cc1Br | 10 | –
58 | Nc1ncn([C@@H]2O[C@H](CO)[C@@H](O)[C@H]2O)c(=O)n1 | 36.9 | –
59 | CN=C(NC#N)NCCSCc1nc[nH]c1C | -4.09 | –
60 | Cc1ccc(S(=O)(=O)NC(=O)NN2CCCCCC2)cc1 | -15.3 | –
